The values that follow come from PubChem BioAssay (NCI).

Holding throughout (assay): NCI-60 one-dose screen, 48 h (100 = growth as untreated, 0 = no growth, -100 = all killed)
Common to all, as to conditions: 10 µM unless noted

Test [1] concerns SR leukemia.
The subject of test [2] is OVCAR-8 ovarian.
For test [3], the system named is OVCAR-5 ovarian.
Test [4] concerns SK-OV-3 ovarian.
The test system of test [5] is IGROV1 ovarian.
For test [6], the system named is OVCAR-3 ovarian.
The test system of test [7] is HS 578T breast.
For test [8], the system named is NCI/ADR-RES ovarian.
Test [9] concerns T-47D breast.
Test [10] has as its system BT-549 breast.
Test [11] relates to MDA-MB-435 melanoma.
Test [12] concerns SW-620 colon.
Test [13] has as its system MCF7 breast.
The test system of test [14] is HCT-116 colon.
Test [15] has as its system KM12 colon.
For test [16], the system named is OVCAR-4 ovarian.
Test [17] deals with HCC-2998 colon.

Compounds without any hit were thinned out: in the full panel of roughly 83,000, 20% have a hit.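 Single-concentration screen, 48 h exposure, 96-well plates. Endpoint: percent growth. Below 10 = active.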 Values without a mark were called inactive. Activity calls are given as the source filed them.

For `O=C(/C=C(/C=C/c1cccc2[nH]ccc12)OB(F)F)/C=C/c1cccc2[nH]ccc12`, the growth in test [1] was 3.72% (active); in [2], -30% (active); in test [3] it was -27.6% (active); in [4], -20.7% (active); in test [5] it was -3.07% (active); in test [6] it was -25.1% (active). For the same compound, the growth was 10.3% in [7]; 3.47% (active) in test [8]; 7.95% (active) in test [9]; -19.5% (active) in test [10]; -34.4% (active) in [11]; 1.96% (active) in test [12]. The growth in [13] was 4.29% (active); in test [14], -84.7% (active); in test [15], -17.3% (active).

For `COc1ccc(OC)c(C(=O)/C=C/c2cc3c(c(OC)c2OC)OCO3)c1`, the growth in [1] was 17.8%; in test [2], 58.1%; in test [3], 121%; in [16], 63.4%; in test [4], 79.1%; in test [6], 59.4%. The growth in [7] is 75.9%; in [8] it was 63.1%; in test [9], 70.6%; in test [10] it was 65.6%; in test [11] it was 63.2%; in test [12], 68.8%. Moreover, the growth was 31.4% in test [13], 43.6% in [14], 86.3% in test [17] and 55% in test [15].

As for `CCCCCCCCCCCCCCCCCCOc1ccccc1CC(=O)NCC[N+]1(C)CCCC1`, the growth is 23% in test [1]; 49.7% in test [2]; 22.9% in [3]; 42.5% in test [16]; 77.4% in [4]; -21.5% (active) in [5]. Further, the growth in test [6] was 39%; in test [7], 60.7%; in test [8], 103%; in test [9], 69.9%; in test [10] it was 67.2%; in [11], 67.4%. For the same compound, the growth in test [12] was 64.7%; in [13], 53.1%; in test [14], 55.9%; in test [17], 32.7%; in [15] it was 18.9%.

`N#C/C(=C/c1ccc([N+](=O)[O-])cc1)n1nnc2cc(F)c(F)cc21`: the growth in [1] is 2.33% (active); in test [2] it was 37.5%; in [3], 108%; in [16] it was 86.5%; in test [4] it was 116%; in test [5], 73.6%. The growth in test [6] was 30.6%; in [7] it was 80.6%; in [8] it was 76.2%; in test [9], 11.6%; in test [10] it was 77.3%; in test [11], 64.2%. Moreover, the growth was 59.7% in [12]; 8.8% (active) in [13]; 5.65% (active) in test [14]; 70.5% in [17]; 13.1% in test [15].

Take `O=C1/C(=C/c2ccccc2Br)COc2ccc(O)c(O)c21`: the growth in [1] is 14.7%; in test [2], 9.72% (active); in test [3], 31.4%; in test [16], 48.2%; in test [4], 74.7%; in [5] it was -19.4% (active). The growth is 8.7% (active) in test [6]; 25.2% in [7]; 7.97% (active) in test [8]; -7.17% (active) in [9]; 14.7% in test [10]; 2.78% (active) in test [11]. Also, the growth in [12] is 5.6% (active); in test [13], 20.9%; in [14] it was -3.23% (active); in test [15] it was -7.57% (active).

Take `COC(=O)c1c2c(c(C)[n+]([O-])c1C)C(=O)C(NCc1ccc(Cl)cc1)=CC2=O`: the growth is 48.6% in test [1]; 33.1% in test [2]; 97.3% in [3]; 36.6% in test [16]; 95.8% in [4]; 61.2% in test [5]. Further, the growth is -7.64% (active) in [6]; 92.2% in test [7]; 54.8% in [8]; 37.5% in test [9]; 77.9% in [10]; 9.83% (active) in [11]. Moreover, the growth in test [12] was 45.9%; in test [13], 35.9%; in test [14], 11.5%; in [17], 59.6%; in test [15], 48.8%.

For `CN(C)CCNC(=O)c1cccc(-c2cnc3ccc(-c4ccc5c(c4)OCO5)nn23)c1`, the growth is -2.23% (active) in [1]; 88.6% in test [2]; 89.3% in test [3]; 67.2% in test [16]; 61.1% in [4]; 30.6% in test [5]. For the same compound, the growth in test [6] was 76.9%; in test [7], 80.1%; in test [8] it was 85.8%; in test [9] it was 75.2%; in [10], 80.7%; in test [11], 86%. Moreover, the growth in test [12] is 52.8%; in test [13], 27.1%; in test [14], 5.58% (active); in test [17], 77.3%; in test [15], 17.6%.

As for `O=C(c1ccc(-c2ccccc2)cc1)c1ccc([N+](=O)[O-])cc1`, the growth in test [1] is 86.8%; in [2] it was 104%; in [3] it was 120%; in test [16] it was 105%; in test [4] it was -100% (active); in test [5] it was 101%. The growth in test [6] was 104%; in test [7], 110%; in test [8], 114%; in test [9], 92.8%; in test [10], 94.5%; in [11], 92.6%. Further, the growth in [12] was 101%; in test [13], 95.9%; in test [14], 92.6%; in test [15] it was 97%.

Consider `O=C1/C(=C/c2ccc(Cl)cc2)COc2ccc(O)cc21`, for which the growth in test [1] was 5.45% (active); in test [2] it was 77.8%; in test [3], 88.7%; in test [4] it was 132%; in test [5] it was 78.6%; in [6], 75.5%. Also, the growth is 83.1% in [7]; 88.7% in test [8]; 83.5% in test [9]; 80.5% in [10]; 64.7% in [11]; 2.28% (active) in test [12]. For the same compound, the growth was 5.46% (active) in test [13], 4.5% (active) in test [14], 83.8% in test [17] and 20.3% in test [15].

For the compound `CCCCN[C@H]1CC[C@@]2(C)[C@@H](CC[C@@]3(C)[C@H]2[C@H](O)C[C@H]2/C(=C(\CCC=C(C)C)C(=O)OC)[C@@H](OC(C)=O)C[C@@]23C)[C@@H]1C`, the growth was 74.5% in test [1]; 102% in test [2]; 91.4% in test [3]; 102% in test [16]; 104% in test [4]; 99.2% in test [5]. Further, the growth in [6] was 106%; in [7], 87.3%; in test [8], 100%; in test [9], 105%; in [10], 93.5%; in [11] it was 98%. Also, the growth in [12] was 95.9%; in test [13] it was 90.8%; in test [14], 102%; in [17], 99.3%; in test [15], 104%.

With `C=C(C)[C@@H]1CC[C@]2(C(=O)OC)CC[C@]3(C)[C@H](CC[C@@H]4[C@@]5(C)C/C(=C/NC(N)=S)C(=O)C(C)(C)[C@@H]5CC[C@]43C)[C@@H]12`, the growth in test [1] was 81.6%; in test [2], 97.5%; in test [3], 118%; in test [16], 84.2%; in test [4] it was 97.7%; in [5], 70.6%. Also, the growth in [6] was 88.5%; in test [7], 91.7%; in test [8] it was 104%; in test [9], 60.9%; in [10] it was 126%; in test [11], 93.7%. The growth in [12] is 87.3%; in test [13], 80.7%; in test [14], 74.4%; in test [17], 99.4%; in test [15] it was 82.6%.
